Where “and” joins values, the source holds several entries; their conditions need not be identical. Identical values can stand only once. Compounds without any hit were thinned out: in the full panel of roughly 83,000, 20% have a hit.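 A percent growth of 40 corresponds to 60% growth inhibition; 0 means no net growth; -100 means all cells died. Active threshold: below 10.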 Calls of active or inactive are those of the source.
Legend:
Experiment in all cases: NCI-60 one-dose screen, 48 h (100 = growth as untreated, 0 = no growth, -100 = all killed)
Conditions in all cases: 10 µM
NCI-H23 lung = test system: NCI-H23 lung
NCI-H522 lung = test system: NCI-H522 lung
MDA-MB-231 breast = test system: MDA-MB-231 breast
M14 melanoma = test system: M14 melanoma
SK-MEL-5 melanoma = test system: SK-MEL-5 melanoma
UACC-62 melanoma = test system: UACC-62 melanoma
LOX IMVI melanoma = test system: LOX IMVI melanoma
MOLT-4 leukemia = test system: MOLT-4 leukemia
SR leukemia = test system: SR leukemia
OVCAR-8 ovarian = test system: OVCAR-8 ovarian
OVCAR-5 ovarian = test system: OVCAR-5 ovarian
OVCAR-4 ovarian = test system: OVCAR-4 ovarian
SK-OV-3 ovarian = test system: SK-OV-3 ovarian
IGROV1 ovarian = test system: IGROV1 ovarian
HS 578T breast = test system: HS 578T breast
T-47D breast = test system: T-47D breast
SW-620 colon = test system: SW-620 colon
MCF7 breast = test system: MCF7 breast
HCT-116 colon = test system: HCT-116 colon
KM12 colon = test system: KM12 colon

SMILES | growth (NCI-H23 lung) | growth (NCI-H522 lung) | growth (MDA-MB-231 breast) | growth (M14 melanoma) | growth (SK-MEL-5 melanoma) | growth (UACC-62 melanoma) | growth (LOX IMVI melanoma) | growth (MOLT-4 leukemia) | growth (SR leukemia) | growth (OVCAR-8 ovarian) | growth (OVCAR-5 ovarian) | growth (OVCAR-4 ovarian) | growth (SK-OV-3 ovarian) | growth (IGROV1 ovarian) | growth (HS 578T breast) | growth (T-47D breast) | growth (SW-620 colon) | growth (MCF7 breast) | growth (HCT-116 colon) | growth (KM12 colon)
CC1=C[C@H]2O[C@@H]3C[C@@H](O)[C@](C)([C@@]2(C)CC1)[C@@]31CO1 | 28.4% (inactive) | 31% (inactive) | 42.4% (inactive) | 6.68% (active) | 12.1% (inactive) | 44.5% (inactive) | 13.6% (inactive) | 9.97% (active) | 18.1% (inactive) | 27.7% (inactive) | 78.9% (inactive) | 32% (inactive) | 22.9% (inactive) | 28.3% (inactive) | 37.8% (inactive) | 29.6% (inactive) | 24% (inactive) | 17.6% (inactive) | 7.52% (active) | 26.1% (inactive)
O=C(CCCc1ccc(N(CCCl)CCCl)cc1)OCc1ccccc1 | 89.3% (inactive) | 84.3% (inactive) | 103% (inactive) | 95.1% (inactive) | 93.7% (inactive) | 77.8% (inactive) | 77.2% (inactive) | 76.7% (inactive) | 42.2% (inactive) | 89.7% (inactive) | 117% (inactive) | 105% (inactive) | 108% (inactive) | 87.8% (inactive) | 114% (inactive) | 75.6% (inactive) | 91.1% (inactive) | 81.8% (inactive) | 92.7% (inactive) | 99.7% (inactive)
CC1=C(CN(O)C(N)=O)C2=C(C)C3(CC3)[C@@](C)(O)C(=O)C2=C1 | -28.5% (active) | 0.934% (active) | 6.59% (active) | -63% (active) | -61.6% (active) | -19.7% (active) | -27.6% (active) | 104% (inactive) | 67.6% (inactive) | 1.75% (active) | 17.5% (inactive) | -0.96% (active) | -16.3% (active) | 11.1% (inactive) | -16.8% (active) | -3.77% (active) | 86% (inactive) | 9.79% (active) | 4.72% (active) | 3.43% (active)
CC(C)(O)/C=C/C(=O)[C@](C)(O)[C@H]1[C@H](O)C[C@@]2(C)[C@H]3CC=C4[C@@H](C[C@H](O)C(=O)C4(C)C)[C@]3(C)C(=O)C[C@]12C | 27.7% (inactive) | -42.5% (active) | 10.4% (inactive) | 17.1% (inactive) | 1.6% (active) | -2.65% (active) | -13.8% (active) | 24.8% (inactive) | 8.56% (active) | 23% (inactive) | 35.1% (inactive) | 18.3% (inactive) | -8.31% (active) | -24.4% (active) | 3.77% (active) | 27.2% (inactive) | 22.9% (inactive) | 13% (inactive) | 13.9% (inactive) | 42.2% (inactive)
C/C=C/CC(C)C(O)[C@H](NC(=O)[C@@H]1CCCN1C(=O)C(C)(C)NC(=O)CCCCCCC)C(=O)N[C@@](C)(CC)C(=O)N[C@@H](CCC(N)=O)C(=O)N[C@H](CCC(N)=O)C(=O)NC(C)(C)C(=O)NC(C)(C)C(=O)N[C@@H](CCC(N)=O)C(=O)N[C@H](CC(C)C)C(=O)N[C@H](CO)CC(C)C (some centres undefined) | 16.4% (inactive) | 103% (inactive) and -8.57% (active) | 108% (inactive) and -6.87% (active) | 103% (inactive) and 25.1% (inactive) | 100% (inactive) and -65.7% (active) | 103% (inactive) and 19.2% (inactive) | 33.2% (inactive) | 101% (inactive) and -32.4% (active) | 92.9% (inactive) and 0.907% (active) | 106% (inactive) and 24.6% (inactive) | 114% (inactive) and 40% (inactive) | 108% (inactive) and 44.5% (inactive) | 101% (inactive) and 52.6% (inactive) | 113% (inactive) and 46.4% (inactive) | 110% (inactive) and -10.8% (active) | 102% (inactive) and 7.2% (active) | 103% (inactive) and 31.6% (inactive) | 93.3% (inactive) and 4.76% (active) | 108% (inactive) and 25.3% (inactive) | 119% (inactive) and -53% (active)
C/C=C/CC(C)C(O)[C@H](NC(=O)[C@@H]1CCCN1C(=O)C(C)(C)NC(=O)CCCCCCCCC)C(=O)NC(C)(C)C(=O)N[C@@H](CCC(N)=O)C(=O)N[C@H](CCC(N)=O)C(=O)NC(C)(C)C(=O)NC(C)(C)C(=O)N[C@@H](CCC(N)=O)C(=O)N[C@H](CC(C)C)C(=O)N[C@H](CO)CC(C)C (some centres undefined) | 37.1% (inactive) and -16.1% (active) | -41.2% (active) and -62.8% (active) | 6.89% (active) and -91.8% (active) | -31.6% (active) and -53.6% (active) | -93.3% (active) and -92.8% (active) | -0.972% (active) and -81.2% (active) | -78.5% (active) and -80.2% (active) | -48.2% (active) and -23.8% (active) | -57.3% (active) and 12.2% (inactive) | 16.4% (inactive) and 4.24% (active) | 50.4% (inactive) and -66.8% (active) | 60% (inactive) and 47.2% (inactive) | 61.8% (inactive) and 50.9% (inactive) | 30.5% (inactive) and 5.27% (active) | -36.6% (active) and -60.1% (active) | 24.8% (inactive) and 10.8% (inactive) | 33.1% (inactive) and 15.3% (inactive) | 2.98% (active) and -45.1% (active) | 13.1% (inactive) and 6.15% (active) | -75.9% (active) and -59% (active)
COc1cc2c(cc1OC)[C@@H]1N(CC2)C(=O)c2ccccc2[C@@]1(C)C(=O)O | 102% (inactive) | 99.8% (inactive) | 101% (inactive) |  | 101% (inactive) | 95.8% (inactive) | 105% (inactive) | 108% (inactive) | 117% (inactive) | 104% (inactive) | 106% (inactive) | 105% (inactive) | 113% (inactive) | 106% (inactive) | 108% (inactive) | 116% (inactive) | 109% (inactive) | 97.4% (inactive) | 111% (inactive) | 113% (inactive)
CC1=C2C(=C[C@@](C)(COC(=O)c3ccc(S(=O)(=O)F)cc3)[C@@H]2O)C(=O)[C@](C)(O)C12CC2 | -32.2% (active) | -64.5% (active) | -16.3% (active) | -85% (active) | -82.5% (active) | -77.1% (active) | -40.2% (active) | 10.2% (inactive) | -0.78% (active) | -31.1% (active) | -12.4% (active) | -33.5% (active) | -24.7% (active) | -13.9% (active) | -16% (active) | 0.908% (active) | -20.5% (active) | 1.68% (active) | -4.41% (active) | 7.74% (active)
CC1=C(CCC=NNC(N)=O)C2=C(C)C3(CC3)[C@@](C)(O)C(=O)C2=C1 | -35.2% (active) | -62% (active) | -5% (active) | -84.4% (active) | -80.6% (active) | -54.9% (active) | -31.9% (active) | 47.2% (inactive) | 29.9% (inactive) | -36.1% (active) | -6.93% (active) | -33.3% (active) | -52.1% (active) | -17.8% (active) | -23.6% (active) | -9.73% (active) | 55.4% (inactive) | 6.29% (active) | 1.32% (active) | 6.64% (active)
CC1=C2C(=C[C@@](C)(COC(=O)c3ccc(S(=O)(=O)F)cc3)[C@@H]2OC(=O)c2ccc(S(=O)(=O)F)cc2)C(=O)[C@](C)(O)C12CC2 | -21.4% (active) | -52% (active) | 1.44% (active) | -46.3% (active) | -96.9% (active) | -38.7% (active) | 6.84% (active) | 23.4% (inactive) | 16.3% (inactive) | 5.91% (active) | 4.81% (active) | -9.11% (active) | -9.96% (active) | 0.149% (active) | 33.4% (inactive) | -20% (active) | -3.99% (active) | 6.34% (active) | 0.583% (active) | 28.2% (inactive)
COc1cc2c(O[C@@H]3OC[C@H](O)[C@H](O)[C@H]3O)c3c(c(-c4ccc5c(c4)OCO5)c2cc1OC)C(=O)OC3 | 72.8% (inactive) | 13.5% (inactive) | 22.9% (inactive) | 31.3% (inactive) | -93.4% (active) | 20.8% (inactive) | -57.7% (active) | 110% (inactive) | 14.5% (inactive) | 22% (inactive) | 39.4% (inactive) | 74% (inactive) | 69.1% (inactive) | 53% (inactive) | 91.1% (inactive) | 18.2% (inactive) | 68.8% (inactive) | 71.2% (inactive) | 29.1% (inactive) | 71.6% (inactive)
N#Cc1c(-n2c(Br)c(Br)c3cc(Br)ccc32)[nH]c2c(Br)cc(Br)cc12 | -36.4% (active) | -14.8% (active) | -2.11% (active) | -32.4% (active) | -76.8% (active) | -30.8% (active) | -25.2% (active) | 2.02% (active) | 0.987% (active) | 1.23% (active) | 33% (inactive) | 20.4% (inactive) | -44.3% (active) | 25.4% (inactive) | -6.84% (active) | -13% (active) | 4.15% (active) | -13.6% (active) | -66.1% (active) | -19.4% (active)
